Laboratory results from PubChem BioAssay.
Potency and affinity values are given separately. The source made the active and inactive calls.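 The calls were made as follows: active = signal drop whose fitted half-maximal concentration is at most twice the top valid dose, in every test run; inconclusive = mixed calls across runs, poor fit, or flat 30 to 70% inhibition; inactive = wrong direction, flat within 30%, or potency beyond limit.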

Assay: RMG-1 ovarian cancer cell viability loss – cherry-pick, dose response (AID 687029);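 also: cells exposed to compound for 96 hours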
Settings: RMG-1 viability, CellTiterGlo ATP luminescence, 96 h; series mostly up to 35 µM; activity change, negative = inhibition: at the top concentration
For `Nc1ccc(-c2nc3ccc(C(=O)O)cc3s2)cc1`, the “activity change, negative = inhibition” value was 14% (inactive). With `COc1cccc(-c2ccc(C3[C@@H]4CN(C(=O)C5CC5)C[C@H]3N4)cc2)c1` (stereo not given in full) the “activity change, negative = inhibition” value was 2.52% (inactive). In the case of `NS(=O)(=O)c1ccc(CCN2C(=O)/C(=C\c3ccc(Cl)cc3)SC2=S)cc1`, the “activity change, negative = inhibition” value is reported as 52.8% (inactive). In the case of `C[C@@H]1CN([C@H](C)CO)C(=O)c2cc(NS(=O)(=O)c3ccccc3)ccc2O[C@@H](C)CCCCO[C@H]1CN(C)Cc1ccc(C(F)(F)F)cc1`, the “activity change, negative = inhibition” value is reported as 9.1% (inactive). In the case of `O=C1CN(S(=O)(=O)Cc2ccccc2)C[C@H]2[C@H](c3ccc(C#Cc4ccc(F)cc4)cc3)[C@H](CO)N12`, the “activity change, negative = inhibition” value is reported as 27.1% (inactive). With `O=C(C1CC1)N1C[C@@H]2N[C@H](C1)C2c1ccc(-c2cccc(F)c2)cc1` (stereo not given in full) the “activity change, negative = inhibition” value was 11.3% (inactive). For `Oc1c(Cl)cc(Cl)c(Cl)c1Cc1c(O)c(Cl)cc(Cl)c1Cl`, the “activity change, negative = inhibition” value was 17% (inactive). With `C[C@@H]1CN([C@@H](C)CO)C(=O)Cc2cc(NC(=O)Cc3ccccc3)ccc2O[C@H]1CN(C)Cc1ccc(-c2ccccc2)cc1` the “activity change, negative = inhibition” value was 20.9% (inactive). With `COc1cccc(C#Cc2ccc([C@H]3[C@@H](CO)N(C(=O)c4ccccn4)[C@H]3C#N)cc2)c1` the “activity change, negative = inhibition” value was 22.1% (inactive). With `Cn1cnc(S(=O)(=O)N2C[C@@H]3N[C@H](C2)C3c2ccc(-c3ccccc3F)cc2)c1` (stereo not given in full) the “activity change, negative = inhibition” value was 13.8% (inactive). With `C[C@@H]1CCCCO[C@@H](CN(C)S(=O)(=O)c2ccccc2)[C@H](C)CN([C@H](C)CO)C(=O)c2cc(NC(=O)Nc3ccc(C(F)(F)F)cc3)ccc2O1` the “activity change, negative = inhibition” value was 22.8% (inactive). With `C[C@H](CO)N1C[C@H](C)[C@H](CN(C)Cc2ccc3c(c2)OCO3)OCCCC[C@H](C)Oc2ccc(NC(=O)Nc3ccc(C(F)(F)F)cc3)cc2C1=O` the “activity change, negative = inhibition” value was 0.34% (inactive). For `O=C(C[C@H]1C[C@@H]2c3cc(NS(=O)(=O)c4ccc(F)cc4)ccc3O[C@@H]2[C@@H](CO)O1)N1CCc2ccccc2C1`, the “activity change, negative = inhibition” value was 23.3% (inactive). For `Cc1ccc2nc(-c3ccc(Br)cc3)cn2c1`, the “activity change, negative = inhibition” value was 13.7% (inactive). For `COc1ccc(S(=O)(=O)N(C)C[C@@H]2OCCCC[C@H](C)Oc3ccc(NS(=O)(=O)c4ccc(Cl)cc4)cc3C(=O)N([C@H](C)CO)C[C@@H]2C)cc1`, the “activity change, negative = inhibition” value was 32.5% (inactive). With `C[C@H](CO)N1C[C@H](C)[C@@H](CN(C)Cc2ccc(C(F)(F)F)cc2)OCCCC[C@H](C)Oc2ccc(NS(=O)(=O)c3ccc(F)cc3)cc2C1=O` the “activity change, negative = inhibition” value was 16.9% (inactive). In the case of `COc1ccc(S(=O)(=O)Nc2ccc3c(c2)C(=O)N([C@@H](C)CO)C[C@@H](C)[C@H](CN(C)Cc2ccc(C(F)(F)F)cc2)OCCCC[C@H](C)O3)cc1`, the “activity change, negative = inhibition” value is reported as 34.6% (inactive). In the case of `COc1ccccc1S(=O)(=O)N(C)C[C@H]1Oc2cc(C#CCC3CCCC3)ccc2S(=O)(=O)N([C@@H](C)CO)C[C@H]1C`, the “activity change, negative = inhibition” value is reported as 28% (inactive). In the case of `COc1ccc(S(=O)(=O)N(C)C[C@@H]2Oc3ccc(NC(=O)Nc4ccc(C(F)(F)F)cc4)cc3CC(=O)N([C@H](C)CO)C[C@@H]2C)cc1`, the “activity change, negative = inhibition” value is reported as 18.9% [at 30 µM] (inactive). With `COc1ccccc1C#Cc1ccc([C@H]2[C@H](C#N)N(C(=O)C3CCC3)[C@H]2CO)cc1` the “activity change, negative = inhibition” value was 18.4% (inactive). For `COc1ccccc1C#Cc1ccc([C@H]2[C@H](C#N)N(C(=O)C3CC3)[C@H]2CO)cc1`, the “activity change, negative = inhibition” value was 12.5% (inactive). In the case of `Cc1ccc(S(=O)(=O)Nc2ccc3c(c2)C(=O)N([C@H](C)CO)C[C@@H](C)[C@@H](CN(C)Cc2ccc(C(F)(F)F)cc2)OCCCC[C@H](C)O3)cc1`, the “activity change, negative = inhibition” value is reported as 10.6% (inactive). For `C[C@@H]1CN([C@@H](C)CO)S(=O)(=O)c2ccc(C#Cc3ccccc3F)cc2O[C@H]1CN(C)C(=O)Cc1ccccc1`, the “activity change, negative = inhibition” value was 18.5% (inactive). In the case of `C[C@H]1CCCCO[C@H](CN(C)S(=O)(=O)c2ccccc2)[C@@H](C)CN([C@@H](C)CO)C(=O)c2cc(NS(=O)(=O)c3ccc(Cl)cc3)ccc2O1`, the “activity change, negative = inhibition” value is reported as 18.5% (inactive). With `C[C@H](CO)N1C[C@H](C)[C@@H](CN(C)Cc2ccc(C(F)(F)F)cc2)Oc2ccc(NS(=O)(=O)c3ccc(Cl)cc3)cc2CC1=O` the “activity change, negative = inhibition” value was 19.3% (inactive). With `O=C(C[C@@H]1C[C@@H]2c3cc(NS(=O)(=O)c4ccc(F)cc4)ccc3O[C@@H]2[C@@H](CO)O1)NCc1ccc(Oc2ccccc2)cc1` the “activity change, negative = inhibition” value was 34.1% (inactive). In the case of `C[C@H](CO)N1C[C@H](C)[C@H](CN(C)Cc2ccc(C(=O)Nc3ccccc3N)cc2)Oc2ccc(N(C)C)cc2C1=O`, the “activity change, negative = inhibition” value is reported as 29.3% (inactive). With `N#C[C@@H]1[C@@H](c2ccc(C#Cc3ccccc3F)cc2)[C@H](CO)N1C(=O)C1CCCCC1` the “activity change, negative = inhibition” value was 31.2% [at 30 µM] (inactive). For `COc1ccc(S(=O)(=O)Nc2ccc3c(c2)C(=O)N([C@H](C)CO)C[C@H](C)[C@@H](CN(C)S(=O)(=O)c2ccc(Cl)cc2)OCCCC[C@H](C)O3)cc1`, the “activity change, negative = inhibition” value was 6.14% (inactive). In the case of `Cn1nnnc1Sc1ncnc2scc(-c3cccc(Br)c3)c12`, the “activity change, negative = inhibition” value is reported as 10.6% (inactive). For `CCCCCCCCn1c2c(c(=N)c3c1CCC3)CCCC2`, the “activity change, negative = inhibition” value was -3.08% (inactive). With `Cc1ccc(S(=O)(=O)Nc2ccc3c(c2)C(=O)N([C@H](C)CO)C[C@@H](C)[C@H](CN(C)Cc2ccc(C(F)(F)F)cc2)OCCCC[C@H](C)O3)cc1` the “activity change, negative = inhibition” value was 8.96% (inactive). In the case of `CCCC#Cc1ccc([C@H]2[C@@H](C#N)N(C(=O)C3CCCCC3)[C@H]2CO)cc1`, the “activity change, negative = inhibition” value is reported as 26.5% (inactive). In the case of `COc1ccc(NC(=O)N2CCCCN3[C@H](C2)[C@@H](c2ccc(C#Cc4ccccc4)cc2)[C@@H]3CO)cc1`, the “activity change, negative = inhibition” value is reported as 23.5% (inactive). In the case of `N#C[C@H]1[C@H](c2ccc(C#Cc3ccccc3F)cc2)[C@H](CO)N1C(=O)C1CCC1`, the “activity change, negative = inhibition” value is reported as 11.3% (inactive). For `COc1ccc(CN(C)C[C@@H]2OCCCC[C@H](C)Oc3ccc(NC(=O)Nc4ccc(C(F)(F)F)cc4)cc3C(=O)N([C@@H](C)CO)C[C@H]2C)cc1`, the “activity change, negative = inhibition” value was -2.45% (inactive). For `C[C@@H]1CCCCO[C@H](CN(C)Cc2ccc(Cl)c(Cl)c2)[C@@H](C)CN([C@@H](C)CO)C(=O)c2cc(NS(=O)(=O)c3ccccc3)ccc2O1`, the “activity change, negative = inhibition” value was 35.4% (inactive). In the case of `O=C(Nc1cccc(C(=O)O)c1)Nc1ccc2c(c1)OCO2`, the “activity change, negative = inhibition” value is reported as 13.6% (inactive). With `COc1cccc(C#Cc2ccc([C@H]3[C@@H](CO)N(C(=O)C4CCCCC4)[C@H]3C#N)cc2)c1` the “activity change, negative = inhibition” value was 27.6% (inactive). With `COc1ccc(NC(=O)Nc2ccc3c(c2)C(=O)N([C@H](C)CO)C[C@H](C)[C@H](CN(C)Cc2ccc(C(F)(F)F)cc2)OCCCC[C@H](C)O3)cc1` the “activity change, negative = inhibition” value was 18.7% (inactive).
